# Measurements from the supplement of paper PMC4166925.
# ± gives the standard deviation of the averaged measurements. Whole data set: some 33,000 sequences, median “E-score (dimensionless, -0.5 to 0.5)” near -0.046, cut for the highest 2% near 0.36. Only a selection was taken, and the highest values are over-represented in it overall.
# System: T1, SpTbr T-box DNA-binding domain (GST fusion)
# T1 sequence: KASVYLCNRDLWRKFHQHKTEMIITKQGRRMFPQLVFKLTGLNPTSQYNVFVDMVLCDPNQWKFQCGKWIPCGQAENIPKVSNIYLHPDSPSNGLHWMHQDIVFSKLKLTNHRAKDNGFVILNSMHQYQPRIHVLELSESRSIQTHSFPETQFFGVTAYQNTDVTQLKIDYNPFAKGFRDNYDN
# Assay: PBM E-score of 8-mer (E-score (dimensionless, -0.5 to 0.5)); Tbr is Tbrain of the sea star Patiria miniata (Pm) or the sea urchin Strongylocentrotus purpuratus (Sp); higher = stronger binding preference
# Conditions: the construct has about 5 more residues each side
# Description: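 Universal protein-binding microarray (Agilent AMADID 016060, 60-bp probes with a 35-bp variable region) incubated with 200 nM GST-fused Strongylocentrotus purpuratus Tbr T-box DNA-binding domain (residues 362-554) in PBS pH 7.5. Scored for every ungapped 8-mer (given with its reverse complement) as E-score (range -0.5 to 0.5; >0.45 counts as bound) and Z-score of median probe intensity. Two replicate arrays (datasets 1 and 2).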
# 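Further: protein at 200 nM in PBS on universal double-stranded arrays.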
row,Sequence,PBM E-score of 8-mer
1,CAGTGACG,0.0986 ± 0.12
2,AGGCGACA,0.37 ± 0.013
3,GTCATAAA,-0.00255 ± 0.054
4,GGGGCGCA,-0.227 ± 0.038
5,CGTGCCTA,-0.0792 ± 0.002
6,ACACTCCG,0.367 ± 0.023
7,CCCAATGA,-0.198 ± 0.013
8,CTAAACCA,-0.0751 ± 0.046
9,GGCACCCA,0.173 ± 0.021
10,CCATGCGC,-0.0395 ± 0.1
11,CTCACCAA,0.133 ± 0.059
12,AGTGCTCC,-0.0941 ± 0.03
13,AGTGAGAA,0.422 ± 0.014
14,ATCACCGC,-0.0213 ± 0.03
15,ATAACCGA,-0.206 ± 0.066
16,AAGTGCTA,0.419 ± 0.014
17,AAGGGAAA,-0.289 ± 0.05
18,GCCACGGC,-0.0294 ± 0.015
19,GCGTGCGA,0.317 ± 0.025
20,AGGGTGCC,0.267 ± 0.013
21,CAAGGTGG,0.311 ± 0.015
22,ATGACCTA,-0.132 ± 0.046
23,CCTAACAC,0.4165 ± 0.0028
24,ATAGGTGC,0.412 ± 0.012
25,GCCCCTGA,-0.091 ± 0.031
26,CTTCGCGC,0.407 ± 0.032

row,Sequence,PBM E-score of 8-mer
1,ACACGTGT,0.395 ± 0.0082
2,AACCTTCA,-0.0641 ± 0.013
3,CACCTATC,0.358 ± 0.012
4,ACGTGTTG,0.367 ± 0.00092
5,AAATAGCG,0.169 ± 0.013
6,CGGGGTGC,0.233 ± 0.02
7,ACGCTACG,0.102 ± 0.023
8,AACTGCTC,0.00139 ± 0.031
9,CATCGCAG,0.109 ± 0.046
10,AACTTGTC,0.355 ± 0.03
11,GGAGCTAA,-0.165 ± 0.013
12,CTCAAGGC,-0.137 ± 0.013
13,GTCAACAC,0.434 ± 0.0065
14,GACACCGA,0.293 ± 0.0048
15,GCTGACAC,0.386 ± 0.039
16,GAGAATAC,-0.0812 ± 0.016
17,CGTTCACC,0.0843 ± 0.012
18,CCGTTCAG,-0.113 ± 0.032
19,CACCTATG,0.427 ± 0.011
20,AGCTGTCG,0.263 ± 0.013
21,CGATCACG,0.221 ± 0.037
22,TCATTGAA,-0.129 ± 0.0043
23,ATACCCTG,-0.119 ± 0.008
24,AGCAAAAG,-0.191 ± 0.046
25,GACACCGC,0.244 ± 0.061
26,AGAGTTTC,-0.243 ± 0.052

row,Sequence,PBM E-score of 8-mer
1,ATGGTGGC,0.274 ± 0.028
2,ATCACATA,0.251 ± 0.055
3,CGCGCGCC,0.173 ± 0.064
4,GCCGTGAA,0.354 ± 0.018
5,AGTGAACA,0.175 ± 0.0043
6,AGCACCTA,0.409 ± 0.0069
7,ACACACTC,0.307 ± 0.019
8,AGCCAATG,-0.218 ± 0.056
9,CACAACAA,0.285 ± 0.028
10,GGCCCAGA,-0.2892 ± 0.0023
11,TGTTAACA,0.421 ± 0.029
12,CTGAGGAC,0.0509 ± 0.03
13,AGCGCCTC,0.268 ± 0.0083
14,AGTTTGAC,0.143 ± 0.018
15,AGTGTGTC,0.234 ± 0.06
16,CCAACTCA,-0.0818 ± 0.049
17,CAACACGA,0.185 ± 0.0087
18,CTTTTTCC,-0.132 ± 0.081
19,ACACTCAC,0.366 ± 0.004
20,CTGCGTGA,0.172 ± 0.033
21,GCCGACAA,0.161 ± 0.014
22,ATTAACAA,0.14 ± 0.023
23,ATGTGTCG,0.385 ± 0.011
24,ACCAGCTA,-0.0508 ± 0.0037
25,GGTAACAC,0.435 ± 0.0032
26,AATTGTTC,0.0645 ± 0.035

row,Sequence,PBM E-score of 8-mer
1,CCACAACC,0.113 ± 0.015
2,CACACAGG,0.244 ± 0.0081
3,TAACACTA,0.373 ± 0.042
4,CCTAACAA,0.161 ± 0.035
5,GCTTCACA,0.347 ± 0.013
6,CGCTAACC,0.19 ± 0.0091
7,TAACACCA,0.43 ± 0.011
8,CTTCGCGA,0.285 ± 0.032
9,AACACCAT,0.377 ± 0.021
10,ATGTAAAC,0.0731 ± 0.026
11,GTGCCATA,0.222 ± 0.024
12,CACAACAC,0.3898 ± 0.0017
13,GCGCTTAC,0.216 ± 0.054
14,TATGATAA,-0.00343 ± 0.017
15,CGTTTCCA,0.0866 ± 0.0024
16,ATCGCACA,0.366 ± 0.0063
17,CGTCGACA,0.251 ± 0.031
18,CGTTAGGA,-0.0398 ± 0.0099
19,CCCCTCGG,-0.255 ± 0.051
20,TCAGGCAA,-0.143 ± 0.02
21,AGCGAAAA,-0.0276 ± 0.011
22,AAGGGTGA,0.136 ± 0.04
23,CCCACCCG,0.0685 ± 0.054
24,ACAGATGT,0.152 ± 0.018
25,CTAGCTAA,0.041 ± 0.025
26,AGGTGCCA,0.46212 ± 0.00034

row,Sequence,PBM E-score of 8-mer
1,ATGTGCGG,0.0899 ± 0.0075
2,ACACCACG,0.332 ± 0.018
3,GCGAACGC,0.3749 ± 0.0018
4,CGAAAACC,-0.297 ± 0.0092
5,ATTCTGTC,0.04 ± 0.016
6,AGGGTGTA,0.307 ± 0.035
7,CACACCAG,0.386 ± 0.036
8,TATTCTCA,0.264 ± 0.061
9,AGGGTGAG,0.216 ± 0.048
10,CGTGCGAA,0.4443 ± 0.0016
11,GTTGACCA,0.142 ± 0.036
12,CCCCTTAG,-0.184 ± 0.068
13,GTGTGCGA,0.361 ± 0.0042
14,TCGCCAGA,0.0255 ± 0.017
15,AGAGAGCT,-0.0758 ± 0.017
16,GATCGCTA,0.136 ± 0.022
17,AAGGGTGG,0.146 ± 0.028
18,CGTCACAA,0.244 ± 0.0062
19,CCCAGAGG,-0.127 ± 0.05
20,CCCGCACC,0.311 ± 0.036
21,GGTTATCA,0.0778 ± 0.034
22,AACACGTT,0.367 ± 0.044
23,GGTGTAAA,0.436 ± 0.012
24,AGGGTGTC,0.401 ± 0.015
25,AACCTCGC,0.152 ± 0.055
26,AAACCATC,-0.0776 ± 0.02

row,Sequence,PBM E-score of 8-mer
1,AAAAGGTC,-0.00656 ± 0.018
2,ATTACTTA,-0.154 ± 0.05
3,GTCTCTCA,0.0648 ± 0.045
4,AGTAGGAG,-0.00869 ± 0.02
5,CATCTCAC,0.308 ± 0.006
6,ACGCCACT,0.285 ± 0.013
7,CAGTAACC,0.048 ± 0.029
8,AGCCCCCT,-0.356 ± 0.013
9,CAGTGTGC,0.106 ± 0.0063
10,ATAGTGTC,0.272 ± 0.07
11,CGATGACG,0.0899 ± 0.049
12,ACACAGTA,0.116 ± 0.02
13,GGTGTTAC,0.4612 ± 0.0021
14,GTGATAAA,0.305 ± 0.051
15,AGTCCTTG,-0.0449 ± 0.074
16,CCGCTCTC,-0.00942 ± 0.013
17,AAGCTCTA,-0.245 ± 0.027
18,ATTCACAG,0.395 ± 0.025
19,AACGTGTC,0.372 ± 0.0067
20,ACCACAAT,-0.0442 ± 0.058
21,ACTAACAA,0.152 ± 0.039
22,AACACATA,0.345 ± 0.029
23,CGATGCAG,-0.164 ± 0.022
24,ATTCACCG,0.0187 ± 0.041
25,CAGGTGAG,0.399 ± 0.0058
26,AGGCGTGA,0.4754 ± 0.0047

row,Sequence,PBM E-score of 8-mer
1,AGACTTTC,0.00343 ± 0.055
2,AAGTGAGG,0.2725 ± 0.0021
3,GTTTCAAA,-0.327 ± 0.079
4,CTCCCTTC,-0.214 ± 0.037
5,ATTGTCAA,0.225 ± 0.019
6,GCACCTGC,0.388 ± 0.024
7,ACCCGAGA,0.0223 ± 0.0071
8,AAACGTGG,0.144 ± 0.0096
9,ACGCAACA,0.121 ± 0.024
10,AATGTGTG,0.4245 ± 0.0035
11,AATGTTAA,-0.0502 ± 0.052
12,AAAAGGTT,-0.0952 ± 0.076
13,ATTCAAAT,-0.0886 ± 0.04
14,CAACCTGC,0.149 ± 0.015
15,CGCACATC,0.338 ± 0.022
16,CCTCACAG,0.149 ± 0.032
17,GGTGAGAA,0.4745 ± 0.0016
18,CACAGCGC,0.0949 ± 0.014
19,CACCTTGG,0.45 ± 0.005
20,GCGTGCTA,0.21 ± 0.019
21,ACGGTGTC,0.271 ± 0.051
22,AACCATGG,-0.0415 ± 0.0021
23,ACGTGACC,0.135 ± 0.082
24,GCTGTAAC,-0.0609 ± 0.029
25,AGGTGAGC,0.2602 ± 0.00092
26,ATGTGTTC,0.111 ± 0.064

row,Sequence,PBM E-score of 8-mer
1,GGTCTACA,-0.0571 ± 0.025
2,TGGGCGAA,-0.169 ± 0.019
3,ATTCGCAG,0.33 ± 0.013
4,ATGTAGGG,-0.355 ± 0.013
5,CGTGACAA,0.364 ± 0.0037
6,CCTGACAA,0.153 ± 0.0094
7,GAACAGTA,0.00048 ± 0.058
8,ACTCGCGA,0.3822 ± 0.0018
9,ACACCACA,0.364 ± 0.017
10,AGTCTTGG,-0.101 ± 0.011
11,TGCCCACA,0.0199 ± 0.1
12,ATAGGCTG,0.0188 ± 0.056
13,CGCTCGAC,-0.0351 ± 0.11
14,AGAGTGTG,0.375 ± 0.022
15,ATGTGAAA,0.263 ± 0.03
16,TAGTGTAA,0.216 ± 0.061
17,ATCGCAGC,0.0579 ± 0.024
18,AGTTCGCA,0.3728 ± 0.00053
19,AGCACCCC,0.27 ± 0.036
20,CGTGAGGA,0.178 ± 0.011
21,CTGTTGTA,0.0999 ± 0.01
22,ACACTTCA,0.412 ± 0.0084
23,AACACAGC,0.115 ± 0.086
24,GGTTCATA,-0.0395 ± 0.039
25,GATGTCAC,0.296 ± 0.023
26,CCTCCACG,0.0268 ± 0.029

row,Sequence,PBM E-score of 8-mer
1,AGGTGAAC,0.164 ± 0.025
2,AAGGCGTC,0.372 ± 0.035
3,CAGTGTCG,0.266 ± 0.0072
4,ACACTTTC,0.402 ± 0.027
5,CTTACCTA,-0.163 ± 0.054
6,AAGCGATA,0.2613 ± 0.002
7,AACAACGT,0.00981 ± 0.00099
8,CTTGTGAA,0.353 ± 0.034
9,CTGTGAAG,0.296 ± 0.027
10,ATAGAGCG,-0.0811 ± 0.011
11,GGGTGTCA,0.475 ± 0.0055
12,GCGCGAAA,0.4374 ± 0.0039
13,AAGTGTAC,0.00907 ± 0.056
14,AGGCGTCG,0.349 ± 0.018
15,AGTATCGC,0.185 ± 0.0083
16,AGGCTGGG,-0.179 ± 0.012
17,ACGCGAGT,0.107 ± 0.072
18,ACCTACTA,0.17 ± 0.057
